High-throughput results as filed in PubChem BioAssay.
V-ATPase pHluor: alters yeast V-ATPase proton transport; S. cerevisiae, pHLuorin cytosolic pH fluorescence; response, % at 10 µM; 0.37% of 350,000 active; AID 504577; in the data active = response mostly above about 7.3%, no sharp cut-off; inactive = mostly below about 5.4%; also: actives read high
NPR2 activator: GC-B (human) receptor activation; P20594; HEK293-GC-B cells, CNP EC30, cGMP TR-FRET; 0% at EC30 CNP, 100% saturating CNP; activation, % at 10 µM; 0.11% of 370,000 active; AID 1920062;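 active = activation at 10 µM reaching about 35% in either raw or pattern-adjusted values, limit read from the data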
Rev-erbA mod: Rev-erb alpha (human) modulation; P20393; Rev-erbα–FITC-DNA binding, fluorescence polarization, 90 min; activity, % at 10 µM; 0.79% of 370,000 active; AID 1259318;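 active = activity above about 14%, limit read from the data; passing the limit was not always enough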
PG9 Ab binder: binds the HIV-1 gp120 antibody PG9; AID 624416; inhibition, % at 6.7 µM; 0.43% of 360,000 active; TR-FRET gp120-PG9 antibody binding; in the data active = inhibition above about 8.5%
NPR1 activator: GC-A (human) enzyme activation; 0.14% of 370,000 active; activation, % at 10 µM; HEK293 GC-A cells, cGMP TR-FRET, EC30 ANP; 0% at EC30 ANP, 100% saturating ANP; AID 1671463; in the data active = activation above about 40%
Target sequence (P16066 whole entry, looked up): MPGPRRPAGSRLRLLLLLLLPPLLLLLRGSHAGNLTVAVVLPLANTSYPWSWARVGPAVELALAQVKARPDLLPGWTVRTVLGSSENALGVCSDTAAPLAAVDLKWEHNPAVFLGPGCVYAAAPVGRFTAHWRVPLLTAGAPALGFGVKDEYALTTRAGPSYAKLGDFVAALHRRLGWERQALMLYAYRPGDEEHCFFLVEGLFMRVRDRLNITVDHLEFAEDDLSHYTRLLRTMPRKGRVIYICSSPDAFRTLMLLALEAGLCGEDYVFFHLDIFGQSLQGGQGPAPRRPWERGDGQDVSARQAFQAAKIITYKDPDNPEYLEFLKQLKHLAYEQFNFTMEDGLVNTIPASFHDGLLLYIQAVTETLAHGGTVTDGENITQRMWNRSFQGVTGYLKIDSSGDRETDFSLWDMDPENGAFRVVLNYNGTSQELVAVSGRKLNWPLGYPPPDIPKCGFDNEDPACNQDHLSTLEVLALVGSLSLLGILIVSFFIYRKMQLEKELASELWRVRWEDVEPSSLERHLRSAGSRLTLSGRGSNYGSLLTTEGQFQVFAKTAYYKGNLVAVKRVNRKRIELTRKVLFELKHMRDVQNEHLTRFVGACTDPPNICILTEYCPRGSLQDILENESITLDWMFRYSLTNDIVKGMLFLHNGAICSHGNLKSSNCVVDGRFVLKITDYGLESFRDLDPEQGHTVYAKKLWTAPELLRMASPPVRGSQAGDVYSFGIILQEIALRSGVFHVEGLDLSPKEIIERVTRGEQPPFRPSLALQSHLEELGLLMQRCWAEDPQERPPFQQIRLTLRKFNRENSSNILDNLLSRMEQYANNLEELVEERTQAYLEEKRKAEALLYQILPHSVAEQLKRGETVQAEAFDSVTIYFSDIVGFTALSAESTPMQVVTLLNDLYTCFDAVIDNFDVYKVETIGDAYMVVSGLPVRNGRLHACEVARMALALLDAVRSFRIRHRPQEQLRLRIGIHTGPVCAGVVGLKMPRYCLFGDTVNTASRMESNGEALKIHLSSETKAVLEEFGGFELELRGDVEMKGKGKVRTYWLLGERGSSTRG
PG9 binder conf: confirmation of small molecules binding HIV-1 gp120 antibody PG9 | inhibition, % at 6.7 µM | 90% of 1,500 active | shares compounds with PG9 Ab binder | TR-FRET PG9 antibody binding, biochemical; in the data active = inhibition above about 9%
PGV04 Ab binding: counter-screen for PG9 binders: binding control antibody PGV04 | shares compounds with PG9 Ab binder | TR-FRET PGV04 antibody-gp120 binding, biochemical | inhibition, % at 6.7 µM | 95% of 1,500 active; in the data active = inhibition above about 9.5%
NR1D1 mod conf: Rev-erb alpha (human) modulation, hit confirmation | shares compounds with Rev-erbA mod | activation, % at 25 µM | 61% of 3,000 active | Rev-erb alpha FITC-DNA binding, fluorescence polarization, 90 min;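 active = activation at or above a set limit, or at least 3 SD above the negative control mean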
RORg DNA counter: RORgamma DNA-binding activity, dose-response counter-screen | shares compounds with Rev-erbA mod | purified RORgamma protein-FITC-DNA binding, fluorescence polarization | IC50, µM | 8% of 910 active | AID 1259320;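 active = Compounds whose fitted half-maximal concentration for disrupting protein-DNA binding is below 10 micromolar; the record names Rev-erb in its text, so the target is in doubt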
Hits are given with their value; n = inactive; x = not tested or not shown. In the library only some 1.6% were active in any assay of this set; here they are far more common.

SMILES | V-ATPase pHluor | NPR2 activator | Rev-erbA mod | PG9 Ab binder | NPR1 activator | PG9 binder conf | PGV04 Ab binding | NR1D1 mod conf | others
O=c1cc(-c2ccccc2)[nH]c2nc3ccccc3n12 | n | n | 24 | 13 | n | 20 | 32 | 17
CC(C)C[C@@H]1COc2cc(F)ccc2S(=O)(=O)N1C | x | n | n | x | n | x | x | x
Cc1cccc2cc(C#N)c(SCC(=O)N3CC(=O)Nc4ccccc43)nc12 | n | n | 90 | 30 | n | 46 | 75 | 67 | RORg DNA counter=n
CCOc1ccc2nc(SCC(=O)Nc3cc(C)on3)c(C)cc2c1 | n | n | 58 | 28 | n | 33 | 51 | n
CC(=O)S[C@@H]1CC2=CC(=O)CC[C@]2(C)[C@H]2CC[C@@]3(C)[C@@H](CC[C@@]34CCC(=O)O4)C12 (stereo partly specified) | x | x | n | x | x | x | x | x
CC(C)N1CCCCC(NC(=O)c2c(F)cccc2F)C1=O (stereo unspecified) | x | n | n | x | n | x | x | x
O=C(CCCCn1c(=S)[nH]c2ccsc2c1=O)NCc1ccc2c(c1)OCO2 | n | n | 20 | 15 | n | 16 | 28 | n
COc1ccc2c(c1)CCCN2C(=O)C1CCCN(S(=O)(=O)c2ccc(C)c(C)c2)C1 (stereo unspecified) | x | n | n | x | n | x | x | x
CC(=O)NCCNc1nc2c(-c3cccc(C(F)(F)F)c3)nnn2c2ccccc12 | n | n | 69 | 25 | n | 15 | 57 | n
CSc1nc(-c2ccc(Cl)cc2)nc(N)c1C#N | n | n | 29 | 25 | n | 49 | 67 | n
O=C(CSc1ncnc2c1oc1ccccc12)Nc1cccc(F)c1 | n | n | 343 | 69 | n | 67 | 87 | 322 | RORg DNA counter=n
CCOC(=O)/C(C#N)=C1/C=CN(Cc2ccccc2)C=N1 | n | n | n | n | n | x | x | x
Cc1ccc2nc(SCC(=O)Nc3cc(C)on3)c(C)cc2c1 | n | n | 40 | 18 | n | 26 | 44 | 21
COC(=O)c1cc(-c2cccc([N+](=O)[O-])c2)c2c(=O)[nH]c(=O)n(C)c2n1 | n | n | n | n | n | x | x | x
COc1cccc(NC(=O)CSc2nc3ncc(Br)cc3[nH]2)c1 | n | n | 104 | 22 | n | n | 11 | 101 | RORg DNA counter=n
CCCn1c(=O)c(-c2nc3ccccc3[nH]2)c(O)c2ccccc21 | n | n | 26 | 50 | n | 62 | 71 | n
O=C(O)c1ccc(N/N=C/c2cn(Cc3ccc(F)cc3)c3ccccc23)cc1 | n | n | n | n | n | x | x | x
COc1ccc(C)c2sc(=NC(=O)c3ccccc3)n(C)c12 | n | n | 58 | 12 | n | n | 10 | n
Cc1onc(-c2ccccc2)c1C(=O)Nc1nc(-c2cc(F)ccc2F)cs1 | n | n | 55 | 52 | n | 50 | 65 | 65 | RORg DNA counter=n
CC(C)=CCC/C(C)=C/CC/C(C)=C/CCC(=O)OC/C=C(\C)CCC=C(C)C | x | x | n | x | x | x | x | x
COc1cc(OC)cc(-c2oc(=O)c3cc(OC)c(OC)cc3c2C#CCCO)c1 | n | n | 21 | 25 | n | 36 | 42 | n
COc1ccc2cc(C)c(SCC(=O)Nc3cc(C)on3)nc2c1 | n | n | 109 | 34 | n | 46 | 64 | 33 | RORg DNA counter=n
Cc1cccc2cc(C#N)c(SCC(=O)N3CCC(C)CC3)nc12 | n | n | 53 | 8.8 | n | 12 | 16 | 65 | RORg DNA counter=n
CCOC(=O)c1cccc2c(=O)c(C(=O)c3ccc(Cl)cc3)c(C(=O)OC)[nH]c12 | n | n | 50 | 21 | n | 11 | 19 | 37 | RORg DNA counter=n
CCc1ccc(NC(=O)CSc2nc3ncc(Br)cc3[nH]2)cc1 | n | n | 59 | 11 | n | 27 | 38 | 52 | RORg DNA counter=n
SMILES | V-ATPase pHluor | NPR2 activator | Rev-erbA mod | PG9 Ab binder | NPR1 activator | PG9 binder conf | PGV04 Ab binding | NR1D1 mod conf | others
COc1cc(-c2cnc3c(NC=O)cc(-c4ccccc4)cn23)cc(OC)c1OC | x | n | n | n | n | x | x | x
CC(=O)c1sc(NC(=O)CS(=O)(=O)c2ccccc2)nc1C | n | n | n | n | n | x | x | x
N#Cc1ccsc1NC(=O)COC(=O)c1cc(Br)ccc1O | n | n | 48 | 34 | n | 38 | 60 | 32 | RORg DNA counter=n
Cc1cc(-c2ccccc2)n2ncc(-c3ccccc3)c2n1 | n | n | n | n | n | x | x | x
COc1ccc(S[C@]2(C(=O)N3CCN(C(C)=O)CC3)CC(=O)N(S(=O)(=O)c3ccc(F)cc3)[C@@H]2c2ccc(OC)cc2)cc1 | x | n | n | x | n | x | x | x
CCOCCCn1c(=S)[nH]c2cc(C(=O)NCCc3ccccc3)ccc2c1=O | n | n | 43 | 18 | n | 23 | 53 | 31 | RORg DNA counter=n
CCCS(=O)(=O)c1c(S(=O)(=O)CCC)c2ccc(C(N)=O)cn2c1C(=O)OC | n | n | n | n | n | x | x | x
O=C(COC(=O)c1cc(Br)ccc1O)Nc1cccnc1Cl | n | n | 66 | 38 | n | 13 | 31 | 39 | RORg DNA counter=n
CCn1c(=O)c(-c2nc3ccccc3[nH]2)c(O)c2ccccc21 | x | n | 32 | 44 | n | 43 | 49 | n
C=CCNC(=O)c1ccc(Cn2c(=S)[nH]c3cc4c(cc3c2=O)OCO4)cc1 | n | n | 58 | 23 | n | 16 | 31 | 64 | RORg DNA counter=n
COC(=O)[C@H](CC(C)C)N1Cc2nnn(CC3CCCCC3)c2-c2cc(F)ccc2S1(=O)=O | x | n | n | x | n | x | x | x
Cc1cc(-c2cccc(Br)c2)c(C#N)c(N)n1 | n | n | 21 | 34 | n | 38 | 61 | n
Cc1nnc(SCc2nc3ccccc3s2)n1N | n | n | n | n | n | x | x | x
COC(=O)c1cccc(NC(=O)Nc2ccc(Cl)cc2Cl)c1 | n | n | n | n | n | x | x | x
CCOC(=O)c1sc(NC(=O)c2ccco2)nc1-c1ccccc1 | n | n | 46 | 10 | n | 30 | 57 | 25
Cc1c(NC(=O)C2CCCN(S(=O)(=O)c3ccc(Cl)s3)C2)c(=O)n(-c2ccccc2)n1C (stereo unspecified) | x | n | n | x | n | x | x | x
C=CCN1[C@H](C#N)[C@@H](c2ccc(C#Cc3cccnc3)cc2)[C@H]1CO | x | n | n | x | n | x | x | x
CCOC(=O)c1ccccc1NC(=O)C1CCN(c2ncnc3sc(C)c(C)c23)CC1 | n | x | x | x | x | x | x | x
COc1ccc2c(c1)CNC2CS(=O)(=O)NCC(C)C (stereo unspecified) | x | n | n | x | n | x | x | x
COc1ccc(-c2nc(NC(=O)c3ccc(OCC(=O)Nc4ccc(F)cc4)c(OC)c3)sc2C)cc1 | n | n | 180 | 81 | n | 69 | 82 | 154 | RORg DNA counter=n
